# In the library only some 21% were active in any assay of this set; here they are far more common.
# Giardia FBPA inh – Giardia lamblia aldolase inhibition. purified Giardia FBPA. actives 0.71% (n = 290,000). Potency, µM (top dose mostly 59.6 µM), hits mostly inhibitors. AID 2451. A8B2U2; further: nearly all actives have a fitted effect of over 55% in size
# Target sequence (A8B2U2 whole entry, looked up): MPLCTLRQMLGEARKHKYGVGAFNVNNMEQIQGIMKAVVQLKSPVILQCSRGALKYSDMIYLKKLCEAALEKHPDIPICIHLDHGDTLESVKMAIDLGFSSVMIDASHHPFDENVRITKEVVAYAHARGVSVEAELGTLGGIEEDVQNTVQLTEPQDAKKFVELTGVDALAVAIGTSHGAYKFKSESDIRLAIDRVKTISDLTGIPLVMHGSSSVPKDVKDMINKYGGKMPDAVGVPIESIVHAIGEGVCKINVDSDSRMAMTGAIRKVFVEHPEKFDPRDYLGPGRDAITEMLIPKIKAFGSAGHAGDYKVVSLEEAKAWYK
#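 Giardia FBPA (40 nM reagent) was preincubated 10 min at RT with compound (up to 57.5 uM final), then substrate plus GAPDH/TPI/NAD/arsenate coupling system with diaphorase/resazurin was added; resorufin fluorescence (525/598 nm) was read after 20 min.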
# Pf growth 96h – P. falciparum growth inhibition at 96 hour, primary screen for plastid delayed-death inhibitors; P. falciparum luciferase reporter growth, 96 h; Potency, µM (titrated, usually from 28.7 µM), actives largely listed as inhibitors; actives 6.9% (n = 320,000); AID 504834
#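 96 h incubation, 37 C, 5% CO2, of luciferase-reporter P. falciparum-infected RBCs (2% hematocrit, 0.05% parasitemia final) with test compounds; endpoint luminescence.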
# Shiga toxin inh – Shiga toxin inhibition | Vero cells, Shiga toxin protein synthesis inhibition reporter | inhibition, % at 38.7 µM | actives 9.2% (n = 290,000); in the data active means inhibition mostly above about 28%, no sharp cut-off; inactive means mostly below about 43%
# NS1 function inh – blocks influenza NS1 protein function. actives 0.4% (n = 270,000). Potency, µM (series often up to 46.1 µM); calls by dose curve; further: actives are rising curves; nearly all actives have a fitted effect of over 50% in size
#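 A cell-based growth assay was used: compounds that relieve NS1-induced slow growth of budding yeast raise OD600. Assay medium was yeast nitrogen base with ammonium sulphate and -URA supplement, pH 6.0, with 2% galactose.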
# Pf growth 48h – inhibits P. falciparum growth in the first generation, 48 h; Potency, µM (top dose mostly 28.7 µM), actives largely listed as inhibitors; actives 5.9% (n = 310,000); P. falciparum luciferase growth in erythrocytes, 48 h
#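 Compounds are pin-transferred into medium, infected erythrocytes (2% hematocrit, 0.1% parasitemia final) are added, and plates sit one parasite generation at 37 C in 5% CO2. Detection reagent is then added and luminescence measured.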
# CHX counter – affects cycloheximide protein synthesis inhibition readout, counter-screen | actives 12% (n = 300,000) | max response, % | cell reporter, cycloheximide protein synthesis inhibition counterscreen; in the data active means max response mostly above about 13%, no sharp cut-off; inactive means mostly below about 14%; further: read at 38.3 µM for the half of the compounds with a filed dose
# Hits are given with their value; i = inactive; ? = inconclusive; nt = no result given; [ ] = another dose, or the depositor's remark. Unless noted, the call rests on the fitted dose curve; in most records, active means well fitted curve in the direction sought with a large enough effect; inconclusive means small, poorly fitted or top-dose-only effect, or another doubt; inactive means no such curve, though single readings can be large; an effect the other way counts as inactive or inconclusive.
SMILES,Giardia FBPA inh,Pf growth 96h,Shiga toxin inh,NS1 function inh,Pf growth 48h,CHX counter
CN1CCN(c2ccc(NC(=O)c3sc4ccccc4c3Cl)cc2)CC1,i,i,81.7,nt,i,42.7
COc1cccc(C(=O)Nc2ccc(NC(=O)c3ccco3)c(Cl)c2)c1,i,?,64,nt,i,30
COCCNC(=O)CSc1n[nH]c(=O)n1CCc1ccccc1,i,i,i,i,i,i
COc1ccccc1-c1coc2cc(OC(=O)N3CCOCC3)ccc2c1=O,i,i,101,i,i,48
Cc1cccc(Cn2c(C)nc3c(N)c(C)c(C)cc32)c1,i,?,i,nt,10µM,i
O=C1CCCC2=C1C1O[C@](c3ccsc3)(Cc3c1ccc1ccccc31)O2,i[12.9 µM],?,i,i,?,15
Cc1ccc([N+](=O)[O-])cc1S(=O)(=O)Nc1ccc(C(=O)NCC2CCCO2)cc1 (configuration not stated),nt,i,nt,nt,i,nt
CN(CCc1ccccc1)C(=O)c1cc(COc2cccc(C(F)(F)F)c2)on1,i,i,60,i,i,23
Cc1ccnc(SCc2nc3ccccc3s2)n1,i,i,62.0,i,nt,32.4
CC(=O)Nc1sc(C)c(C)c1C(=O)OCC(=O)N(Cc1ccccc1)C(C)C,nt,i,nt,nt,i,nt
Cc1ccc(C(=O)NCCC2=CCCCC2)cc1S(=O)(=O)N1CCCCC1,nt,4.7µM,nt,nt,12µM,nt
CCc1nnc(NC(=O)C23CC4CC(CC(C4)C2)C3)s1,i,i,56,i,i,24
CCN(CC)C(=O)Oc1ccc2c(=O)c(-c3ccc(OC)cc3)coc2c1,i,i,83,i,i,45
CCOC(=O)c1[nH]c2ccc(C)cc2c1N,i,i,61,i,i,27
Cc1cccc(Cn2c(C(C)O)nc3ccccc32)c1 (configuration not stated),i,?,i,i,i,i
O=[N+]([O-])c1ccccc1/C=N/N1CCN(c2ccncc2S(=O)(=O)N2CCCCC2)CC1,i,2.33µM,i,i,11.7µM,i
CC(C)CCN(CCC(C)C)C(CO)(CO)CO,?,i,i,i,i,i
Cc1nc(N2CCN(S(=O)(=O)c3ccccc3)CC2)c2c3c(sc2n1)CC(C)CC3 (configuration not stated),i,10µM,i,i,?,i
O=S(=O)(NCCC1=CCCCC1)c1ccc(F)cc1,i,i,i,i,i,i
O=C1C(Cl)=C(N2CCCCCC2)C(=O)N1c1ccc(Cl)cc1,i,i,i,i,?,12
CCNC(=O)COC(=O)c1ccc(-c2nc3ccccc3s2)s1,i,i,99,nt,i,34
O=C(O)c1ccccc1C(=O)NCC(O)COc1ccc(Cl)cc1 (configuration not stated),i,i,55,i,i,38
O=C(Oc1cccc2c(OC(=O)N3CCOCC3)cccc12)N1CCOCC1,i,nt,i,?,i,i
Cc1ccc(NC(=O)C2CCCN2S(=O)(=O)c2ccc3c(c2)n(C)c(=O)c(=O)n3C)c(C)c1 (configuration not stated),i,i,i,i,i,i
Cc1ccccc1NS(=O)(=O)c1cc(C(=O)NCCC2=CCCCC2)ccc1C,i,?,i,i,?,i
SMILES,Giardia FBPA inh,Pf growth 96h,Shiga toxin inh,NS1 function inh,Pf growth 48h,CHX counter
c1ccc(CSc2ccc(-c3cccnc3)nn2)cc1,i,i,98,nt,i,32
Cc1cc(O)cc2c(=O)c3ccccc3sc12,i,?,131,nt,?,42
NCCCC(N)CC(=O)NC1CNC(=O)C(C2CC(O)N=C(N)N2)NC(=O)/C(=C/NC(N)=O)NC(=O)C(CO)NC(=O)C(CO)NC1=O (configuration not stated),nt,i,nt,nt,i,nt
COc1cccc(Nc2ccc(Nc3cccc(OC)c3)nn2)c1,i,i,i,i,i,i
O=C(CSc1ccc(-c2cccnc2)nn1)N1CCCC1,i,i,i,nt,i,i
Fc1cc(Br)ccc1NC(=S)NCCc1ccccc1,i,i,139,i,i,46
Cc1cn(C2CC3OCC(NC(=O)C(Cc4ccccc4)NC(=O)OC(C)(C)C)C3O2)c(=O)[nH]c1=O (configuration not stated),i,nt,i,nt,nt,i
CCn1c(=O)c(C(=O)CN2CCN(Cc3ccc4c(c3)OCO4)CC2)c(N)n(Cc2ccccc2)c1=O,i,?,i,nt,?,i
C=CCNC(=O)/C(=C/c1ccccc1OCC)NC(=O)c1ccccc1,i,?,i,i,i,i
COc1cccc(C2c3c(-c4ccccc4O)n[nH]c3C(=O)N2Cc2ccco2)c1 (configuration not stated),i,i,i,i,?,i
COc1ccc(N2CC(C(=O)N[C@@H](CC(C)C)C(=O)NC3CCCCC3)CC2=O)cc1 (some centres not stated),nt,15µM,i,i,?,i
CCOC(=O)N1CCN(c2ccc(C(=O)c3ccccc3)cc2F)CC1,i,i,77.2,i,i,28.6
CCOc1cccc(C2/C(=C(/O)c3ccc4c(c3)CC(C)O4)C(=O)C(=O)N2Cc2ccncc2)c1 (configuration not stated),nt,i,i,i,i,i
CN(C(=O)c1ccccc1)C1(C)CCS(=O)(=O)C1 (configuration not stated),i,?,i,i,i,i
Cc1cc(NC(=O)CS(=O)(=O)c2cn(Cc3cccc(F)c3)c3ccccc23)no1,i,?,i,i,nt,i
O=C(Oc1ccc(OC(=O)N2CCCCC2)cc1)N1CCCCC1,i,?,i,i,i,i
CC1CCCC(NC(=S)Nc2ccc(SC(F)F)cc2)C1C (configuration not stated),i,nt,i,i,?,25
O=C(Oc1ccc2ccc(OC(=O)N3CCOCC3)cc2c1)N1CCOCC1,i,10µM,i,i,i,11
FC(F)(F)c1cccc(N2CCN(C(=S)NC3CCCC3)CC2)c1,i,13.1µM,i,i,?,i
CCOC(=O)c1[nH]c2ccccc2c1NC(=O)c1ccc(S(=O)(=O)N2CCCC2)cc1,i,12µM,i,i,?,i
CC1(C)CC(=NOC(=O)c2ccccc2)CC(C)(C)N1,i,i,i,i,?,i
COc1cccc(CNC(=O)C2=Cc3cccc(OC)c3OC2)c1,i,i,i,i,i,i
CCCC(=O)Nc1cc(C)c(NC(=O)c2cccs2)cn1,i,i,i,nt,i,i
Cc1ccc(/C=N\NC(=O)C2CC(=O)N(c3ccccc3)C2)o1 (configuration not stated),i,i,i,i,i,24
CN(C(=O)c1cccs1)C1(C)CCS(=O)(=O)C1 (configuration not stated),nt,10µM,i,i,i,i
COC(=O)N1CCC2(CCCN(C(=O)Nc3ccc(OC)cc3)C2)CC1,i,nt,nt,nt,nt,nt
O=C(C1CC1)N1CCN(S(=O)(=O)c2ccc3c(c2)OCCO3)CC1,i,i,i,nt,i,i
S=C(NC1CCCCC1)N1CCN(c2ccccn2)CC1,i,11.7µM,i,i,i,i

# Bioassay records (PubChem BioAssay)
